In PubChem BioAssay (NCI):
Compounds without any hit were thinned out: in the full panel of roughly 79,000, 15% have a hit. Cut-off read from the data, not from the text of the source: active = growth inhibition above about 70%; inactive = the rest.

Experiments:
[1] = NCI Yeast Anticancer Drug Screen. Data for the rad50 strain (AID 155);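 note: 0% = growth of vehicle-only cultures of the same strain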; conditions: S. cerevisiae rad50 strain growth inhibition; at 50.0 µM; active compounds read high
In short: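 Vehicle-treated cultures provide the reference for the growth inhibition reported for compound-exposed, repair-deficient yeast.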

[2] = NCI Yeast Anticancer Drug Screen. Data for the mec2-1 strain (AID 157); conditions: S. cerevisiae mec2-1 strain, at 50.0 µM, active compounds read high
In short: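 Each compound was tested on mec2-1 yeast, a strain altered in DNA damage repair or cell cycle control. Growth inhibition is reported relative to vehicle.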

[3] = NCI Yeast Anticancer Drug Screen. Data for the sgs1 mgt1 strain (AID 161);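 note: 0% = growth of cultures given vehicle only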; conditions: S. cerevisiae sgs1 mgt1 strain, at 50.0 µM, active compounds read high
In short: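 Genetically altered yeast, compound exposure, growth inhibition relative to vehicle.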

[4] = NCI Yeast Anticancer Drug Screen. Data for the cln2 rad14 strain (AID 165);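 note: 0% = growth equal to vehicle treated cultures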; conditions: S. cerevisiae cln2 rad14 strain, at 50.0 µM, active compounds read high
In short: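 Test compounds were added to cln2 rad14 yeast cultures; inhibition of growth was then determined by comparison with vehicle treatment.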

[5] = NCI Yeast Anticancer Drug Screen. Data for the bub3 strain (AID 167); conditions: S. cerevisiae bub3 mutant strain, at 50.0 µM, active compounds read high
In short: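 Mutant yeast screening strain plus compound; vehicle-treated cultures serve as the 0% inhibition reference.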

[6] = NCI Yeast Anticancer Drug Screen. Data for the mlh1 rad18 strain (AID 175); conditions: S. cerevisiae mlh1 rad18 strain growth inhibition; at 50.0 µM; active compounds read high
In short: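 Inhibition values reflect reduced growth of mutant yeast versus vehicle-treated controls following compound exposure; the mutations affect DNA damage repair.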

Measured: growth inhibition

Cc1n(Cc2ccccc2)nc2sc(N)n[n+]12
inactive: [1] -32% | [2] -9.45% | [3] -56.3% | [4] -0.55% | [5] -4.65% | [6] -6.95%

CC(=O)Oc1cc(C=O)ccc1O
inactive: [1] 0.75% | [2] 6.7% | [3] -3.3% | [4] 1.65% | [5] -7.25% | [6] -7.6%

CC(C)CC1NC(=O)CCC(NC(=O)C(Cc2ccc(O)cc2)NC(=O)OCc2ccccc2)C(=O)NC(Cc2ccccc2)C(=O)NC(Cc2ccccc2)NC1=O (stereo unspecified)
inactive: [1] -24.9% | [2] -21.6% | [3] -24% | [4] 8.6% | [5] -7.55% | [6] -18%

CCCCC1NNC(CCCC)NN1 (stereo unspecified)
inactive: [1] 2.8% | [2] -15.2% | [3] -18.8% | [4] -25.8% | [5] -6.3% | [6] -1.4%

COc1ccc(/C=C2/SC(=Nc3ccccc3)N(NC(=O)Cc3ccccc3)C2=O)c(OC)c1
inactive: [1] -17.9% | [2] -19.3% | [3] 7.45% | [4] -12.8% | [5] -1.85% | [6] 1.9%

O=C1OC(C2OC(=O)C(=O)C2C(=O)c2cccc([N+](=O)[O-])c2)C(C(=O)c2cccc([N+](=O)[O-])c2)C1=O (stereo unspecified)
inactive: [1] 0.5% | [2] 40.9% | [3] 13.3% | [4] -33.6% | [5] -36.5% | [6] 29.6%

O=C(NC12CC3CC(CC(C3)C1)C2)C(=O)c1c[nH]c2ccc(Br)cc12
inactive: [1] -21.9% | [2] -20.3% | [3] -14.1% | [4] -21.4% | [5] -2.95% | [6] -52.4%

CC1(C)OCC(C2OC3OC(C)(C)OC3C2O)O1 (stereo unspecified)
inactive: [1] 4% | [2] 15.2% | [3] 10.5% | [4] -15.8% | [5] 11.7% | [6] 7.9%

CC(=O)Oc1ccc(C2OC(=O)c3ccccc3N2C(C)=O)cc1 (stereo unspecified)
inactive: [1] 4.05% | [2] 27.6% | [3] 12.7% | [4] -6.3% | [5] 34.6% | [6] 26.9%

COC(=O)C[CH2][Ge]([CH3])([CH3])[S]c1ccccc1
inactive: [1] 52.9% | [2] 27.1% | [3] 34.1% | [4] 4.3% | [5] 15.4% | [6] 18.1%

CC(=O)c1cccc(C(C)=O)c1N=Cc1ccc(Cl)cc1
inactive: [1] -30.3% | [2] -27.9% | [3] -26.4% | [4] -11.8% | [5] -18.1% | [6] -18.9%

O=C(CCC(=O)NO)NO
inactive: [1] 1.4% | [2] -12.6% | [3] 4.75% | [4] -17.7% | [5] -20.9% | [6] -15.9%

O=C1CN(C2CCCCC2)CC(=O)N2C(c3ccccc3)CCCN12 (stereo unspecified)
inactive: [1] 3.3% | [2] -5.4% | [3] 14.7% | [4] 11.8% | [5] 0.55% | [6] -1.85%

COC(=O)C1(CC(=O)C2CC2)NC(=S)NC(=O)C1C#N (stereo unspecified)
inactive: [1] 13.2% | [2] -10.2% | [3] -12.3% | [4] -8.6% | [5] -21.4% | [6] 5.2%

CCOCCC12CCCCC1C/C(=N/OC(C)=O)c1ccccc12 (stereo unspecified)
inactive: [1] 9.3% | [2] -5.95% | [3] -0.45% | [4] 1.2% | [5] 15.7% | [6] 35.8%

COC(=O)c1nnn(-c2ccccc2C(C)C)c1C(=O)c1ccccc1
inactive: [1] 7% | [2] -8.85% | [3] -0.9% | [4] -5.75% | [5] -21.4% | [6] 24.5%

COc1ccc(N=Nc2c(C)nc(N)nc2C)cc1
inactive: [1] 2.1% | [2] 18% | [3] 8.05% | [4] -26.8% | [5] -14.3% | [6] 12.6%

CC(=O)OCCOC(=O)Nc1cccc2ccccc12
inactive: [1] -9.85% | [2] -7.9% | [3] -1.3% | [4] 30.9% | [5] 2.65% | [6] -0.6%

Cc1ccc(S(=O)(=O)NC2C(=O)c3ccccc3C(=O)C2n2cnc3ccccc32)cc1 (stereo unspecified)
inactive: [1] 14.3% | [2] 1.8% | [3] -10.9% | [4] -16.9% | [5] -14.9% | [6] -28.8%

C=CCNC(=S)Nc1ccc(OC(=O)NC2CCCCC2)cc1
inactive: [1] 6.4% | [2] 23.6% | [3] 15.1% | [4] -7.85% | [5] -2.4% | [6] 31.9%

O=c1/c(=c2\c(=O)c3cccc4cccc2c43)c2cccc3cccc1c32
inactive: [1] -10.2% | [2] 24.9% | [3] -0.4% | [4] -34% | [5] -9.05% | [6] -18.1%
